This note sets out measurements from PubChem BioAssay.

Activity calls are given as the source filed them. Unless noted, how the calls were made is not given here.

Assay [1] can be described thus: compounds binding Alexa647 anti-His antibody – biochemical, small-molecule microarray, 635 nm fluorescence, artefact control for SMM control protein annotation, primary screen (AID 1128).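 Further: score merges feature fluorescence with signal-to-noise for each printed compound spot.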 As to conditions: higher = more signal.
For assay [2], the system named is Human papillomavirus type 1a E7 protein (residues 1-88). Briefly: HPV1a E7 small-molecule binders, primary screen, biochemical, small-molecule microarray, residues 1-88, 635 nm (AID 1129). As to conditions: small-molecule microarray binding, fluorescence 635 nm; higher = more signal.
The target in assay [3] is Focal adhesion kinase 1 (Homo sapiens) (UniProt Q05397). The assay is described as follows: PTK2 protein binding on printed compound slides – biochemical, small-molecule microarray, 635/667 nm fluorescence, BSA, DTT, primary screen (AID 1130).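 Further: composite of spot emission at 667 nm and signal to noise over triplicate slides.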 The note with it: 635 nm fluorescence, higher = more signal.
The subject of assay [4] is Fibrinogen (Alexa647-labelled). Briefly: Alexa647-fibrinogen binding to printed small molecules – biochemical, small-molecule microarray, 635/667 nm fluorescence, artefact control for SMM control-protein annotation, profiling panel (AID 1131).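 Further: z-score merges 667 nm fluorescence with per-spot signal-to-noise over triplicate slides.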 As to conditions: fibrinogen-A647 binding fluorescence, higher = more signal.
Assay [5] deals with Follistatin (Homo sapiens) (UniProt P19883). Briefly: FST protein binding to printed compounds – biochemical, small-molecule microarray, 635/667 nm fluorescence, primary screen (AID 1132). The note with it: 635 nm fluorescence, higher = more signal.
In assay [6] the target is Fibroblast growth factor 2 (Homo sapiens) (UniProt P09038). The assay is described as follows: basic fibroblast growth factor binding to printed compounds – biochemical, small-molecule microarray, 635/667 nm fluorescence, primary screen (AID 1133). The note with it: FGF2, fluorescence 635/667, higher = more signal.
Assay [7] can be described thus: JC-1 mitochondrial potential readout, lung cancer cells – cell-based, A549, JC-1 fluorescence, basal, 24 h, 100 nL, profiling panel (AID 1138).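 Further: A549 lung adenocarcinoma cells under basal conditions with no added stimulus; test concentration not given here.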 The note with it: higher = more signal.
Another assay deals with Lefty1. The assay is described as follows: Lefty1 protein binding to printed compounds – biochemical, small-molecule microarray, 635/667 nm fluorescence, primary screen (AID 1139). The note with it: fluorescence 635/667, higher = more signal.
Assay [8] concerns wheat germ agglutinin (Triticum aestivum), Alexa647-labelled. Briefly: Alexa647-WGA lectin binding to printed small molecules – biochemical, small-molecule microarray, 635/667 nm fluorescence, artefact control for SMM control-protein annotation, profiling panel (AID 1140).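 Further: score merges 667 nm feature emission with signal to noise over triplicate slides.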 The note with it: WGA-A647 binding, 635 nm fluorescence, higher = more signal.
Assay [9] addresses Luciferin 4-monooxygenase (Photinus pyralis) (UniProt P08659). Briefly: inhibition of purified Photinus pyralis luciferase – biochemical, luminescence, purified enzyme, 2006 set, primary screen (AID 1141).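 Further: cell-free assay with purified firefly luciferase at 100 ng per well in PBS; test concentration not given here.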 The note with it: purified firefly luciferase, SteadyGlo luminescence, 30 min; higher = more signal, called active from +8 up or from −8 down.
Assay [10] has as its system Wnt5a (protein binding on small-molecule microarray). Briefly: small molecules binding Wnt5a protein – biophysical, small-molecule microarray, 635/667 nm fluorescence, primary screen (AID 1142).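 Further: fluorescence read at 667 nm with signal to noise per printed feature.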 As to conditions: 635 nm fluorescence, higher = more signal.
Assay [11] in a line: ATP-based viability of Huh7 replicon cells – cell-based, CellTiter-Glo luminescence, basal, 48 h, cytotoxicity control for HCV replication inhibitor project, primary screen (AID 1143).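 Further: Huh7 hepatoma cells carrying a hepatitis C replication reporter with no stimulus; test concentration not given here.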 The note with it: higher = more signal, called active from +8 up or from −8 down.
Assay [12] can be described thus: Pseudomonas biofilm growth suppression – PAO1 strain, BacTiter-Glo luminescence, LB-PBS, primary screen (AID 1144). The note with it: P. aeruginosa PAO1 biofilm, 12 h, higher = more signal.
Assay [13] can be described thus: basal CRE-LacZ reporter activity in PC12 – cell-based, unstimulated, primary screen (AID 1145). As to conditions: no forskolin, luminescence, 4.5 h, higher = more signal, called active from +8 up or from −8 down.
A short description of assay [14]: forskolin-driven CRE-LacZ activity in PC12 – cell-based, CRE-LacZ reporter, forskolin-stimulated, primary screen (AID 1146).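 Further: PC12 cells with 6xCRE LacZ reporter stimulated by forskolin 10 µM; beta-galactosidase reporter signal reflecting CREB driven transcription.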 The note with it: luminescence, 4.5 h, higher = more signal, called active from +8 up or from −8 down.
In assay [15] the target is Streptavidin (Streptomyces avidinii) (UniProt P22629). Briefly: compounds binding control protein streptavidin – biophysical, small-molecule microarray, 635/667 nm fluorescence, artefact control for SMM compound annotation, primary screen (AID 1147).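 Further: signal reflects streptavidin binding to arrayed compounds as a control protein.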 The note with it: higher = more signal.
A short description of assay [16]: probe aInhba binding on compound microarray – biochemical, small-molecule microarray, 635/667 nm fluorescence, primary screen (AID 1148).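 Further: score merges 667nm spot fluorescence with signal-to-noise for antibody binding to printed compounds.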 As to conditions: higher = more signal.
Assay [17] concerns the target Torsin-1A (Homo sapiens) (UniProt O14656). Briefly: TOR1A wild-type binding on microarray – cell lysate, small-molecule microarray, lysate, 635/667 nm, primary screen (AID 1149). The note with it: COS7 hTOR1A-WT lysate, 635 nm fluorescence, higher = more signal.
Assay [18] has the same target. The assay is described as follows: torsin A mutant lysate binding on microarrays – cell lysate, small-molecule microarray, COS7 lysate, 635/667 nm fluorescence, primary screen (AID 1150).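 Further: score pools 667 nm emission and signal to noise measuring lysate protein binding.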 As to conditions: COS7 hTOR1A mutant lysate, 635 nm fluorescence, higher = more signal.
For assay [19], the system named is Sonic hedgehog protein (Shh). Briefly: Sonic hedgehog microarray binding compounds – biochemical, small-molecule microarray, 635/667 nm fluorescence, primary screen (AID 1151).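 Further: Shh protein binding to compounds spotted on small-molecule microarray slides; score combines spot fluorescence intensity with signal-to-noise across triplicate slides.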 The note with it: 635 nm fluorescence, higher = more signal.

Torsin-1A (Homo sapiens), sequence (O14656 whole entry, looked up): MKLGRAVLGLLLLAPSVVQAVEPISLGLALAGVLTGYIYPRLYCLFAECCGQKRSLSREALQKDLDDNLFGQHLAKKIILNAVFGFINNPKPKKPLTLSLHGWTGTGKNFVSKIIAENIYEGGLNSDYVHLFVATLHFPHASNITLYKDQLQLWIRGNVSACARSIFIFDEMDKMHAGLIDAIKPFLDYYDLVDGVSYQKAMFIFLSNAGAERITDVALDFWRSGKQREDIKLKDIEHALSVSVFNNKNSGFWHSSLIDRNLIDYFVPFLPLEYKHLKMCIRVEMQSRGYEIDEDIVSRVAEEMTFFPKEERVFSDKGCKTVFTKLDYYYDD
Streptavidin (Streptomyces avidinii), sequence (P22629 whole entry, looked up): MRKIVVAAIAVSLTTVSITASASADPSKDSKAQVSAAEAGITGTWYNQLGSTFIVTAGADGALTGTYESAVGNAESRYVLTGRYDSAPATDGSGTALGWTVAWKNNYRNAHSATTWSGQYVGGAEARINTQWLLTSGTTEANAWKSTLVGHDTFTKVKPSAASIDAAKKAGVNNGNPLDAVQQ
Focal adhesion kinase 1 (Homo sapiens), sequence (Q05397 whole entry, looked up): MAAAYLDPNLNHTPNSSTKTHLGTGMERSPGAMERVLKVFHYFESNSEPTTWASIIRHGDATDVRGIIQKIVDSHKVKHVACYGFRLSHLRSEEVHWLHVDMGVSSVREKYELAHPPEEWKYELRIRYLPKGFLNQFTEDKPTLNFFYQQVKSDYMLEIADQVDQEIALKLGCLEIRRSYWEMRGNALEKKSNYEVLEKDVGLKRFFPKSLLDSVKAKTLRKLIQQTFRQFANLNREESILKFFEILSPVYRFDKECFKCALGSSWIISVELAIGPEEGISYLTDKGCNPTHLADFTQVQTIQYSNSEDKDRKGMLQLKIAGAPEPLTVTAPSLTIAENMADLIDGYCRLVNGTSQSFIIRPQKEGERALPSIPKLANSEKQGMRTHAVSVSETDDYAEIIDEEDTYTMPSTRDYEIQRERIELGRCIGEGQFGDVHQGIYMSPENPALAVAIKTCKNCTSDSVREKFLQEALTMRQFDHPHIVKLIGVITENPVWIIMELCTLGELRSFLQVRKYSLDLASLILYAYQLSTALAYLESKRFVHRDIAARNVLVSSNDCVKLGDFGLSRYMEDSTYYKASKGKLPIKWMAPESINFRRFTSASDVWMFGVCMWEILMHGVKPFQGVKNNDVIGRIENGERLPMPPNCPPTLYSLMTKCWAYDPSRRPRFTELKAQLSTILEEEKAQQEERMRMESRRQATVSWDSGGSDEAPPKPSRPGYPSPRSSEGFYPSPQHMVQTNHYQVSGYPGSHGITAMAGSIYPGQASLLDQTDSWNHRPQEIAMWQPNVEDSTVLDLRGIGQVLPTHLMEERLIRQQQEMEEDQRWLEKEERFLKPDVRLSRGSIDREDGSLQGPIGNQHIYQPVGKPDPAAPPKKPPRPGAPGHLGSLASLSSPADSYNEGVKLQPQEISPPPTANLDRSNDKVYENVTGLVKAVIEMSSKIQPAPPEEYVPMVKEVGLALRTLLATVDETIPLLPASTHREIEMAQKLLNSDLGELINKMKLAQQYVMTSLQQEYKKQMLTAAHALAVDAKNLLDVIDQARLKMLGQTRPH
Follistatin (Homo sapiens), sequence (P19883 whole entry, looked up): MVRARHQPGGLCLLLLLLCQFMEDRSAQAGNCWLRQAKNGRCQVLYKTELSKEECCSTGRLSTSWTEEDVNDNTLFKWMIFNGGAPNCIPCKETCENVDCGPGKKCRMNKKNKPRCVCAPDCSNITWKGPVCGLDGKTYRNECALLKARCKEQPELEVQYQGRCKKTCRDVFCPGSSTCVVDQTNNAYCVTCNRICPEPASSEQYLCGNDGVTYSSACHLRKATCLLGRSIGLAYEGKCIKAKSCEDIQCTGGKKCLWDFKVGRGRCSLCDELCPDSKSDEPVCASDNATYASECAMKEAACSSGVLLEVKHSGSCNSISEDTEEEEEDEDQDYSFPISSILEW
Luciferin 4-monooxygenase (Photinus pyralis), sequence (P08659 whole entry, looked up): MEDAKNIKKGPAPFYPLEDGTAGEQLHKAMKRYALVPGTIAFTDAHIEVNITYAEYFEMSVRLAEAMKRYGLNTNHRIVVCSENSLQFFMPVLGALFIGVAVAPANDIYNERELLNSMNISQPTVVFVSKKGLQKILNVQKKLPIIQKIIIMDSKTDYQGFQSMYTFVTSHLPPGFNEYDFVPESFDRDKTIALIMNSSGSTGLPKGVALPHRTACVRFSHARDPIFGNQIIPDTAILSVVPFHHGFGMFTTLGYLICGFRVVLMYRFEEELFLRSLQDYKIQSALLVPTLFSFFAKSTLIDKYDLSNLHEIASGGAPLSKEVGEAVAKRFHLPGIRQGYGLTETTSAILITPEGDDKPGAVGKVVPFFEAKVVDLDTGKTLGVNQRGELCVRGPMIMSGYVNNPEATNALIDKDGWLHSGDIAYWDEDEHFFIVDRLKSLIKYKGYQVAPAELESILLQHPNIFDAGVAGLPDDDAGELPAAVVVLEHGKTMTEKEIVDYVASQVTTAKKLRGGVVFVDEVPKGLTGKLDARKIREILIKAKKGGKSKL
Fibroblast growth factor 2 (Homo sapiens), sequence (P09038 whole entry, looked up): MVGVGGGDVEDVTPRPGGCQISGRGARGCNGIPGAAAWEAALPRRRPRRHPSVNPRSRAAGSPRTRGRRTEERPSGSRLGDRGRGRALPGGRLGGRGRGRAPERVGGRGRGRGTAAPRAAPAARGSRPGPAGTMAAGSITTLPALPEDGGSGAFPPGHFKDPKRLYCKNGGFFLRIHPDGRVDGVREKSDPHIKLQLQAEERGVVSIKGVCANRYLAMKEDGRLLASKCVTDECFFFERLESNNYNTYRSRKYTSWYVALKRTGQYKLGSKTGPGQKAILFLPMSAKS

On to `[N-]=[N+]=Nc1ccccc1C[C@@]1(C(=O)O)N=C(c2ccc(OCCCO)cc2)O[C@@H]1c1ccccc1`, for which the composite z-score in assay [1] was 1.22; in [2] it was 0.749; in assay [3], 0.769; in assay [4] it was 0.997; in assay [5], 0.247; in assay [6], -0.0664. Besides, the composite z-score with Lefty1 was -0.634; in [8] it was 1.09; in assay [10], 0.104; in assay [15] it was 1.48; in [16], 0.0633; in the assay with Torsin-1A (Homo sapiens) [17] it was 0.0324. The values for the composite z-score (in the assay with Torsin-1A (Homo sapiens) [18]; in [19]) were 0.779 and -0.0424, respectively. The z-score in assay [7] is 0.528; in assay [9], -0.972 (inactive); in assay [11], -0.275 (inactive); in assay [12], -0.078 (inactive); in assay [13], -0.585 (inactive); in [14], -0.218 (inactive).

`COc1c(C)cc(-c2cc3c(c(-c4ccccc4)n2)[Si](C(C)C)(C(C)C)OC3)cc1C`: the composite z-score in assay [1] is 0.188; in [2], -0.892; in assay [3], -0.353; in assay [4], 0.363; in assay [5] it was 0.134; in assay [6], 0.514. Moreover, the composite z-score in the assay on Lefty1 was -0.135; in [8], 0.245; in assay [10], 0.0775; in assay [15] it was 0.657; in [16] it was -0.0313; in the assay with Torsin-1A (Homo sapiens) [17], 0.124. In addition, the composite z-score in the assay with Torsin-1A (Homo sapiens) [18] was -0.402; in assay [19], 0.513. Also, the z-score was 0.439 in [7]; 0.411 (inactive) in [9]; 0.109 (inactive) in assay [11]; -0.661 (inactive) in [12]; -0.491 (inactive) in assay [13]; -0.478 (inactive) in assay [14].

For the compound `C=C(/C(=C/C[C@@H](OC(=O)c1ccncc1)c1ccccc1OCCO)c1cc(C(=O)OC)ccc1OC)C(C)C`, the composite z-score was 0.0652 in assay [1]; 1.2 in assay [2]; 0.378 in assay [3]; -0.325 in [4]; 0.64 in [5]; 0.806 in [6]. In addition, the composite z-score in the assay with Lefty1 is 0.782; in [8], 0.986; in assay [10] it was 0.449; in assay [15] it was 0.187; in [16], 0.0498; with Torsin-1A (Homo sapiens) [17], 0.438. For the same compound, the composite z-score is 1.29 in the assay with Torsin-1A (Homo sapiens) [18] and 0.698 in assay [19]. Further, the z-score in assay [7] is 3.35; in assay [9] it was -1.47 (inactive); in assay [11], -2.43 (inactive); in [12], 0.128 (inactive); in assay [13], 22.5 (active); in [14], -0.267 (inactive).

As to `COC(=O)C1(Cc2ccccc2)C=C2C(=C(C(C)C)C(=O)C2C)CN1` (stereo not given), the composite z-score in [1] was 3.27; in assay [2] it was -0.11; in assay [3], 0.757; in assay [4] it was -0.72; in [5] it was -1.25; in [6] it was -1.07. For the same compound, the composite z-score in the assay with Lefty1 was -1.36; in [8] it was 0.349; in assay [10], 0.131; in assay [15], -0.333; in assay [16] it was 0.147; with Torsin-1A (Homo sapiens) [17], 0.334. For the same compound, the composite z-score in the assay with Torsin-1A (Homo sapiens) [18] was 0.707; in assay [19] it was -0.45. Moreover, the z-score was -1.83 in [7]; 1.27 (inactive) in assay [9]; -0.576 (inactive) in [11]; 0.429 (inactive) in assay [12]; 0.59 (inactive) in assay [13]; -0.173 (inactive) in [14].

With `CCOC(=O)C1=CC[C@@H](c2cc(Cl)ccc2Cl)N(S(=O)(=O)c2ccc(C)cc2)[C@H]1c1ccc(OC)cc1`, the composite z-score is -0.128 in [1]; -0.199 in assay [2]; 0.262 in assay [3]; -1.17 in [4]; 0.258 in assay [5]; -0.413 in assay [6]. For the same compound, the composite z-score in the assay with Lefty1 was -0.526; in assay [8] it was 0.0203; in assay [10] it was 1.11; in [15], 0.0102; in assay [16], 0.482; with Torsin-1A (Homo sapiens) [17], 0.234. Also, the composite z-score came out at 0.42 in the assay with Torsin-1A (Homo sapiens) [18] and 0.172 in [19]. Further, the z-score in assay [7] is 0.581; in assay [9], 0.953 (inactive); in [11], -4.08 (inactive); in [12], 0.42 (inactive); in assay [13] it was 0.472 (inactive); in assay [14], -0.555 (inactive).
